The source of these data is PubChem BioAssay AID1730 (National Center for Advancing Translational Sciences (NCATS), 2009).

Inconclusive results are not listed. A number with no mark means an inactive call. The source made the active and inactive calls. Calls follow the shape of the dose curve; as a rule, active = well fitted inhibition curve with a large enough effect; inconclusive = small, poorly fitted or top-dose-only effect; inactive = no such curve, though single readings can be large or run the other way.

The test is described as follows: Counterscreen Assay for Inhibitors of the ERK Signaling Pathway using a Homogeneous Screening Assay. The conditions noted are these: AlphaScreen bead counterscreen in cell lysate, 5 h; series mostly up to 45.6 µM; activity change, negative = inhibition: at the top concentration. From the text:
qHTS Assay for Inhibitors of the ERK Signaling Pathway using a Homogeneous Screening Assay
NIH Chemical Genomics Center [NCGC]
NIH Molecular Libraries Screening Centers Network [MLSCN]
Assay Submitter (PI): Dr. Wei Zheng, NCGC/NIH
The Ras/extracellular-signal-regulated kinase (ERK) mitogen activated protein (MAP) kinase signaling pathway (ERK1/2 cascade) plays is a key role in transmitting signals from the cell surface to the nucleus (Nishida and Gotoh 1993; Chang and Karin, 2001). The cascade is initiated by the small G-protein Ras, which recruits Raf […], where activation occurs. Alternatively, this pathway can be activated by elevating intracellular cAMP.
Activation of the ERK pathway is essential in increased cell division and cell survival. Sustained and constitutive activation of the ERK pathway, however, has been linked to uncontrolled cell proliferation, increased cell survival, and tumor progression. Thus, the ERK has been as an attractive target for cancer chemotherapy in the past few years (Sebolt-Leopold and Herrera, 2004). Given its physiological and pathological importance, assessment of ERK phosphorylation has been broadly performed in both basic research and drug discovery. Most assays for the measurement of ERK phosphorylation use the antibody-based detection methods, such as western blot and ELISA. These assays require multiple reagent additions with cell wash steps and are not suitable for high-throughput screening.
The current cell-based ERK phosphorylation assay was performed using AlphaScreen platform. AlphaScreen is a two bead-based proximity-dependent chemical energy transfer luminescent assay platform. The assay reagents (ERK SureFire(TM) kit) were supplied from TGR BioSciences (Australia). In the presence of specific antibodies, phosphorylated ERK will bring "donor" and "acceptor" beads to a proximity range (<200 nm), and subsequently lead a chemical luminescent reaction upon exciting donor beads with 680 nm laser. To exclude the assay-related false positives, we used a biotinylated rabbit IgG to perform a counter-screen. The biotinylated antibody mimics the phosphorylated ERK1/2 for bringing streptavidin coated beads and protein-A coated beads to a proximity range for the AlphaScreen detection.
NCGC Assay Protocol Summary:
Biotinylated rabbit IgG was used to perform a counter-screen in the context of an AlphaScreen assay kit provided by PerkinElmer. Data were normalized to the controls for basal activity (DMSO only) and 100% activation (25 nM IgG). AC50 values were determined from concentration-response data modeled with the standard Hill equation.
(1) Seed 4 ul/well of resuspended frozen HEK293 cells containing 2000 cells in white 1536-well plates for overnight with 1% FBS at 37C under a humidified atmosphere containing 5% CO2 and 95% air.
(2) Add 23 nL compounds in DMSO solution. The final titration was 0.6 nM to 46 uM.
(3) Incubate at 37C for 30 min.
(4) Dispense 0.5uL vasopressin (25 nM in final)
(5) Incubate at 37C for 5 min.
(6) Dispense 0.5uL of 1:2 diluted 5x lysis buffer.
(7) Incubate at 37C for 10 min.
(8) Dispense 1.5uL of mixture of activation buffer and reaction buffer with AlphaScreen beads (streptavidin donor beads and protein-A acceptor beads, 10 ng/well for each).
(9) Incubate at room temperature for 5 hr.
(10) Detect the assay plate in an EnVision plate reader (PerkinElmer) using the AlphaScreen detection mode.
Keywords: ERK, MEK, type-1 vasopressin receptors, homogenous, cell-based kinase assay, MLSMR, MLSCN, NIH Roadmap, qHTS and NCGC
In general terms: A counterscreen serves to expose hits that act by an unwanted route or on another target.
Turning to `CCCN1C(=O)/C(=C2/C=Cc3ccccc3N2CC)SC1=S`, the Potency was 3.55 µM (active).

Take `C=C[C@]1(C)CC(=O)[C@@]2(O)[C@@]3(C)C(O)CCC(C)(C)C3C(O)C(OC(C)=O)[C@@]2(C)O1` (stereo not given in full): the “activity change, negative = inhibition” value was -10.3%.

Consider `CCCNc1ncnc2sc(C)c(C)c12`, for which the “activity change, negative = inhibition” value was -22.1%.

As to `CCCCOc1cc(CC2CNC(=O)N2)ccc1OC` (stereo not given), the Potency entry is “inactive”.

For `CN(C)CCCn1cc(C2=C(c3c[nH]c4ccccc34)C(=O)NC2=O)c2ccccc21`, the Potency is 35.5 µM (active).

`N#CC(C#N)=C1C=CC=CN1/C(=C\c1ccco1)C(=O)c1ccc(Cl)cc1`: the “activity change, negative = inhibition” value is -19.5%.

`c1ccc(-c2csc(-c3nc4ccccc4[nH]3)n2)cc1`: the “activity change, negative = inhibition” value was -18.4% [at 57.5 µM].

Turning to `Nc1nc2c3ccccc3nc(C3CC3)n2n1`, the “activity change, negative = inhibition” value is -17.4% [at 57.5 µM].

In the case of `CCOC(=O)Cc1csc(NC(=O)CSc2ncnc3c2cnn3-c2ccc(OC)cc2)n1`, the “activity change, negative = inhibition” value was -15.9% [at 57.5 µM].

For `CC(=O)N1CCC(=NNc2nc3ccccc3s2)CC1`, the “activity change, negative = inhibition” value was -11.1%.

On to `Cn1nc(-c2ccc(Cl)cc2)nc2c(=O)n(C)c(=O)nc1-2`, for which the “activity change, negative = inhibition” value was -26.1%.

As for `CCN(C1CCCCC1)S(=O)(=O)c1ccc(S(=O)(=O)NCc2ccncc2)cc1`, the “activity change, negative = inhibition” value is 9.89% [at 57.5 µM].

In the case of `COc1cc(C(=O)Nc2nc(-c3cccs3)cs2)cc(OC)c1OC`, the “activity change, negative = inhibition” value was -25.6% [at 57.5 µM].

In the case of `COc1ccc(CC(=O)Nc2cccc(-c3nnc(-c4cccc(C)c4)o3)c2)cc1OC`, the “activity change, negative = inhibition” value is 9.16% [at 57.5 µM].

On to `CS(=O)(=O)Nc1cccc(-c2ccc3ncnc(Nc4ccc(F)cc4)c3c2)c1`, for which the “activity change, negative = inhibition” value is -9.98%.

On to `c1ccc(Nc2ncnc3ccc(-c4cccnc4)cc23)cc1`, for which the “activity change, negative = inhibition” value is -11.4%.

For `Fc1cccc(Nc2ncnc3sc4c(c23)CCC4)c1`, the “activity change, negative = inhibition” value was -7.2%.

Take `CN(C)c1ccc(Nc2c3c4c(cccc4n(C)c2=O)C(=O)c2ccccc2-3)cc1`: the Potency was 3.16 µM (active).

As for `COc1cc2ncnc(Nc3cccc(Cl)c3)c2cc1OC`, the Potency entry was “inactive”.

For `Cc1cccc(CNc2ncnc3ccc(-c4cccc(NS(C)(=O)=O)c4)cc23)c1`, the “activity change, negative = inhibition” value was -11.9%.

For the molecule `CNc1cccc2c1C(=O)c1ccccc1C2=O`, the Potency is 5.01 µM (active).

As to `Cc1sc2ncnc(Nc3ccccc3)c2c1C`, the “activity change, negative = inhibition” value is -11.9%.

In the case of `c1ccc(Nc2ncnc3sc4c(c23)CCC4)cc1`, the “activity change, negative = inhibition” value was -12.1%.

With `Cc1ccc(Nc2ncnc3sc(C)c(C)c23)cc1`, the “activity change, negative = inhibition” value is -17.7%.

As for `CC(/C=C/c1ccccc1)=N\Nc1ccccc1[N+](=O)[O-]`, the Potency was 3.16 µM (active).

Regarding `Fc1ccc(Nc2ncnc3sc4c(c23)CCC4)cc1`, the “activity change, negative = inhibition” value is -3.12%.

For `COc1cc2ncnc(NCc3cccc(Cl)c3)c2cc1OC`, the “activity change, negative = inhibition” value is -22.8%.

Regarding `COc1cc(C2CC(=O)c3c([nH]c(C(=O)OCCOC(C)C)c3C)C2)cc(OC)c1OC` (stereo not given), the “activity change, negative = inhibition” value is 4.07% [at 57.5 µM].

On to `CC(C)Cn1c(N)c(C(=O)CSc2ccc3c(c2)OCCO3)c(=O)n(C)c1=O`, for which the “activity change, negative = inhibition” value was 16.2% [at 57.5 µM].

Regarding `Cc1ccc(NNc2c(C)nc3ccccc3nc2=O)cc1`, the “activity change, negative = inhibition” value is -9.99%.

Take `COC(=O)Cc1c(C)c2ccc(OC(=O)c3ccco3)cc2oc1=O`: the “activity change, negative = inhibition” value was -7.84% [at 57.5 µM].

In the case of `Cc1nc2ccccc2nc(=O)c1NNc1ccccc1`, the “activity change, negative = inhibition” value is -26.2%.

On to `Cc1ccc(Nc2ncnc3sc(C)c(C)c23)cc1C`, for which the “activity change, negative = inhibition” value is -15.2%.

As to `COc1ccc(-c2ccc(SCC(=O)N3CCCC3)nn2)cc1OC`, the “activity change, negative = inhibition” value is -11.4% [at 57.5 µM].

In the case of `Fc1ccc(Nc2ncnc3sc4c(c23)CCC4)cc1F`, the “activity change, negative = inhibition” value was -2.34%.

For the molecule `Cc1cc2nc3ccc(=[N+](C)C)cc-3sc2cc1N`, the “activity change, negative = inhibition” value was -11.8%.

As for `C=C[C@@]1(C)CC(=O)[C@@]2(O)[C@@]3(C)[C@@H](O)CCC(C)(C)[C@@H]3[C@H](O)[C@H](OC(C)=O)[C@@]2(C)O1`, the “activity change, negative = inhibition” value is -8.35%.

On to `C=C[C@@]1(C)CC(=O)[C@@]2(O)[C@@]3(C)[C@@H](O)CCC(C)(C)[C@@H]3[C@H](OC(=O)CCN(C)C)[C@H](OC(C)=O)[C@@]2(C)O1`, for which the “activity change, negative = inhibition” value was -32.2% [at 57.5 µM].

As to `CCOC(=O)c1ccc(NC(=O)c2ccc(C)c(S(=O)(=O)N3CCOCC3)c2)cc1`, the “activity change, negative = inhibition” value was -20.2% [at 57.5 µM].

In the case of `Cc1sc2ncnc(Sc3nnnn3-c3ccc(Cl)cc3)c2c1C`, the “activity change, negative = inhibition” value is -12.9%.
